Reference: the supplement of paper PMC7411054
Where a name gives a salt, the structure may show the parent alone.

How the values were obtained:
Details in all cases: treatment time: 24 h
A549-ACTB-RAB5A [1] = assay: lowest phenotypically active concentration; higher = less potent
In short: (§1)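 The reporter lines, fifteen in total and built by gene editing in A549, HepG2 and WPMY1 cells, used BFP for segmentation alongside GFP and RFP/FusionRed markers. Each was treated at 0.3, 1, 3 or 9 µM for 24 h in four wells and then imaged live, with live-cell features normalised to solvent control wells. Deviation meant ≥3 of 4 wells beyond the 95th percentile of control Euclidean distances; reproducibility meant a median replicate Pearson correlation above the 95th percentile of non-replicates. Only conditions meeting both were scored as phenotypically active.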

A549-GM130-SQSTM1 [2] = assay: as above
In short: as §1

HepG2-ACTB-RAB5A [3] = assay: as above
In short: as §1

WPMY1-CANX-COX4 [4] = assay: as above
In short: as §1

A549-ACTB-RAB5A [5] = assay: phenotypically active (imaging signature differs from DMSO and reproducible) at any of 0.3-9 uM (binary (1 = active, 0 = inactive)); higher = active
In short: as §1

A549-CANX-COX4 = assay: as above
In short: as §1

A549-GM130-SQSTM1 [6] = assay: as above
In short: as §1

A549-TP53BP1-CLTA = assay: as above
In short: as §1

A549-TUBA1B-RELA [7] = assay: as above
In short: as §1

HepG2-ACTB-RAB5A [8] = assay: as above
In short: as §1

HepG2-CANX-COX4 = assay: as above
In short: as §1

HepG2-GM130-SQSTM1 = assay: as above
In short: as §1

HepG2-TP53BP1-CLTA = assay: as above
In short: as §1

HepG2-TUBA1B-RELA = assay: as above
In short: as §1

WPMY1-ACTB-RAB5A = assay: as above
In short: as §1

WPMY1-CANX-COX4 [9] = assay: as above
In short: as §1

WPMY1-GM130-SQSTM1 = assay: as above
In short: as §1

WPMY1-TP53BP1-CLTA = assay: as above
In short: as §1

WPMY1-TUBA1B-RELA = assay: as above
In short: as §1

A549-TUBA1B-RELA [10] = assay: lowest phenotypically active concentration; higher = less potent
In short: as §1

SMILES	lowest phenotypically active concentration (A549-ACTB-RAB5A [1]) [µM]	lowest phenotypically active concentration (A549-GM130-SQSTM1 [2]) [µM]	lowest phenotypically active concentration (HepG2-ACTB-RAB5A [3]) [µM]	lowest phenotypically active concentration (WPMY1-CANX-COX4 [4]) [µM]	phenotypically active (A549-ACTB-RAB5A [5])	phenotypically active (A549-CANX-COX4)	phenotypically active (A549-GM130-SQSTM1 [6])	phenotypically active (A549-TP53BP1-CLTA)	phenotypically active (A549-TUBA1B-RELA [7])	phenotypically active (HepG2-ACTB-RAB5A [8])	phenotypically active (HepG2-CANX-COX4)	phenotypically active (HepG2-GM130-SQSTM1)	phenotypically active (HepG2-TP53BP1-CLTA)	phenotypically active (HepG2-TUBA1B-RELA)	phenotypically active (WPMY1-ACTB-RAB5A)	phenotypically active (WPMY1-CANX-COX4 [9])	phenotypically active (WPMY1-GM130-SQSTM1)	phenotypically active (WPMY1-TP53BP1-CLTA)	phenotypically active (WPMY1-TUBA1B-RELA)	lowest phenotypically active concentration (A549-TUBA1B-RELA [10]) [µM]
Cc1cc2c(F)c(Oc3ncnn4cc(OC[C@@H](C)OC(=O)[C@H](C)N)c(C)c34)ccc2[nH]1 [brivanib-alaninate]	9	9	9	3	1 (active)	1 (active)	1 (active)	1 (active)	0 (inactive)	1 (active)	1 (active)	1 (active)	1 (active)	1 (active)	1 (active)	1 (active)	1 (active)	1 (active)	1 (active)	–
O=c1cc(-c2ccccc2)oc2c(O)c(O)ccc12 [7,8-Dihydroxyflavone]	9	–	9	9	1 (active)	1 (active)	0 (inactive)	0 (inactive)	1 (active)	1 (active)	1 (active)	1 (active)	0 (inactive)	0 (inactive)	1 (active)	1 (active)	1 (active)	0 (inactive)	1 (active)	9
Cc1cc(F)c(Nc2ncnc3cc(OCc4ccccc4)ccc23)cc1O	9	9	–	3	1 (active)	1 (active)	1 (active)	0 (inactive)	1 (active)	0 (inactive)	0 (inactive)	0 (inactive)	0 (inactive)	0 (inactive)	0 (inactive)	1 (active)	0 (inactive)	0 (inactive)	1 (active)	9
COc1cc2ncnc(Nc3cccc(Br)c3)c2cc1OC	3	9	–	9	1 (active)	1 (active)	1 (active)	1 (active)	1 (active)	0 (inactive)	0 (inactive)	1 (active)	1 (active)	1 (active)	0 (inactive)	1 (active)	1 (active)	1 (active)	0 (inactive)	3
CCCOc1ccc(CCc2nc3cc(-c4c(C)noc4C)ccc3n2CCN2CCOCC2)cc1	9	–	9	–	1 (active)	1 (active)	0 (inactive)	0 (inactive)	0 (inactive)	1 (active)	1 (active)	0 (inactive)	1 (active)	0 (inactive)	0 (inactive)	0 (inactive)	0 (inactive)	0 (inactive)	0 (inactive)	–
OCc1cc(C(O)CNCCCCCCOCCCCc2ccccc2)ccc1O (stereo not drawn) [salmeterol]	9	9	9	3	1 (active)	1 (active)	1 (active)	0 (inactive)	1 (active)	1 (active)	0 (inactive)	1 (active)	1 (active)	1 (active)	1 (active)	1 (active)	1 (active)	1 (active)	1 (active)	9
C=C1CC[C@@H]2[C@](C)(CO)[C@H](O)CC[C@@]2(C)[C@@H]1C/C=C1/C(=O)OC[C@H]1O [Andrographolide]	9	3	3	–	1 (active)	1 (active)	1 (active)	0 (inactive)	1 (active)	1 (active)	1 (active)	1 (active)	1 (active)	1 (active)	0 (inactive)	0 (inactive)	1 (active)	0 (inactive)	1 (active)	9
Nc1ncnc2[nH]nc(Nc3ccc(F)cc3)c12	9	–	9	9	1 (active)	1 (active)	0 (inactive)	0 (inactive)	1 (active)	1 (active)	0 (inactive)	1 (active)	1 (active)	1 (active)	1 (active)	1 (active)	1 (active)	1 (active)	1 (active)	9
C=C1C(=O)O[C@@H]2C=C(C)CCC=C(C)CC[C@@H]12 [Costunolide]	9	–	9	–	1 (active)	1 (active)	0 (inactive)	0 (inactive)	0 (inactive)	1 (active)	1 (active)	1 (active)	1 (active)	0 (inactive)	1 (active)	0 (inactive)	1 (active)	1 (active)	1 (active)	–
O=C1/C(=C\c2ccncc2)CCC/C1=C\c1ccncc1	3	3	9	3	1 (active)	1 (active)	1 (active)	0 (inactive)	0 (inactive)	1 (active)	1 (active)	1 (active)	1 (active)	1 (active)	1 (active)	1 (active)	1 (active)	1 (active)	1 (active)	–
O=S(=O)(c1cccc2c(O)nccc12)N1CCCNCC1 [HA 1100 hydrochloride]	3	–	9	3	1 (active)	1 (active)	0 (inactive)	1 (active)	1 (active)	1 (active)	1 (active)	1 (active)	1 (active)	0 (inactive)	1 (active)	1 (active)	1 (active)	1 (active)	1 (active)	9
COc1cc2c(cc1NS(=O)(=O)c1ccc(Br)cc1C)n(C)c(=O)n2C	3	–	9	–	1 (active)	1 (active)	0 (inactive)	1 (active)	0 (inactive)	1 (active)	1 (active)	1 (active)	0 (inactive)	1 (active)	0 (inactive)	0 (inactive)	0 (inactive)	0 (inactive)	0 (inactive)	–
